For part of these data: Results with a measured potency or affinity are listed apart. Activity calls are given as the source filed them. Unless noted, no rule for the calls is given here.
Legend:
[1] = antimalarial activity against Dd2 strain (AID 2302;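 active = growth inhibition above 50% at the single 2 µM test dose, taken to imply half-maximal potency below 2 µM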;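 also: 0% = DMSO untreated growth and 100% = chloroquine plus artemisinin killed control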); conditions: P. falciparum Dd2 in RBCs, LDH growth readout, 72 h; at 2 µM; hits give high values
[2] = HepG2 cytotoxicity, primary screen, cytotoxicity control for P. falciparum antimalarial project, cell-based, ATP luminescence (AID 2303;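 active = inhibition above 50%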;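 also: 0% = DMSO wells and 100% = digitonin-killed cells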); conditions: HepG2 viability, 24-48 h, at 10 µM, hits give high values
[3] = molecular target: L-lactate dehydrogenase (Plasmodium falciparum (isolate CDC / Honduras)) (UniProt Q27743); test: PfLDH activity inhibition – cell lysate, 3D7 strain, counter-screen for P. falciparum growth inhibition project (AID 2304);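 also: 0% = vehicle and 100% = reference inhibitor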; conditions: P. falciparum 3D7 crude extract, LDH APAD/NBT absorbance; at 2 µM; hits give high values
Chain of L-lactate dehydrogenase (Plasmodium falciparum (isolate CDC / Honduras)) (Q27743 whole entry, looked up): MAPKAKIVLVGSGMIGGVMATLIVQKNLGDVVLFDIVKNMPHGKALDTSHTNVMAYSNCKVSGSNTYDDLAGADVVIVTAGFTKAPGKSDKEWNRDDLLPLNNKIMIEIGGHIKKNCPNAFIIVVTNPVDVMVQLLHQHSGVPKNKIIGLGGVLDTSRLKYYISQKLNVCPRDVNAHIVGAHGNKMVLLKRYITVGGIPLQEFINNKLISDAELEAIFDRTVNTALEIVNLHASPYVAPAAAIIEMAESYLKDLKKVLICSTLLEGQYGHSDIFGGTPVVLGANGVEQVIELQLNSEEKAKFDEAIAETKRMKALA

[4] = inhibition of 3D7 malaria parasite growth – strain 3D7 (AID 2306);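 also: 0% = DMSO wells and 100% = chloroquine plus artemisinin control wells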; conditions: P. falciparum 3D7 erythrocytic growth, LDH absorbance, 72 h; at 2 µM; hits give high values
[5] = molecular target: Calcium-dependent protein kinase 1 (Plasmodium falciparum (isolate 3D7)) (UniProt P62344); test: PfCDPK1 kinase inhibitors, biochemical, TCAMS library (AID 1159585; cut-off not given, nearly all actives have IC50 up to about 0.98 µM;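 also: inhibitors leave more ATP so luminescence rises with inhibition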); conditions: recombinant PfCDPK1, Kinase-Glo ATP depletion luminescence
Chain of Calcium-dependent protein kinase 1 (Plasmodium falciparum (isolate 3D7)) (P62344 whole entry, looked up): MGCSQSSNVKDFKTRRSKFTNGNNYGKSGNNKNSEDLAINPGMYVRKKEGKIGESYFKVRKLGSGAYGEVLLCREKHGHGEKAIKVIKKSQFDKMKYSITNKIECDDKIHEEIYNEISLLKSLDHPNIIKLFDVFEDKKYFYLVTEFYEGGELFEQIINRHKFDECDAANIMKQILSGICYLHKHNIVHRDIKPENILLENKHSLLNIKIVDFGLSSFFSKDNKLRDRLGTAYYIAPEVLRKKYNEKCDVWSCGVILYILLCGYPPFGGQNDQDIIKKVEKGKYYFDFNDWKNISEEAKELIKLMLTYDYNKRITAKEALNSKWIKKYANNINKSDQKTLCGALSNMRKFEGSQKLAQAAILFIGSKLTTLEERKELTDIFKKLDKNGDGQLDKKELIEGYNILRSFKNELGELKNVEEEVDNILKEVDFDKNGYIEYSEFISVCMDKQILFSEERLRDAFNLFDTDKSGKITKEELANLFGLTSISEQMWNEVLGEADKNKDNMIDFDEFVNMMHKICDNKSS

[6] = molecular target: Plasmodium falciparum protein kinase 6 (PK6, PF3D7_1337100) (UniProt Q8IDW1); test: PfPK6 kinase inhibitors, biochemical, TCAMS library (AID 1159586); conditions: recombinant PfPK6, Kinase-Glo ATP depletion luminescence
Chain of Plasmodium falciparum protein kinase 6 (PK6, PF3D7_1337100) (Q8IDW1 1-305): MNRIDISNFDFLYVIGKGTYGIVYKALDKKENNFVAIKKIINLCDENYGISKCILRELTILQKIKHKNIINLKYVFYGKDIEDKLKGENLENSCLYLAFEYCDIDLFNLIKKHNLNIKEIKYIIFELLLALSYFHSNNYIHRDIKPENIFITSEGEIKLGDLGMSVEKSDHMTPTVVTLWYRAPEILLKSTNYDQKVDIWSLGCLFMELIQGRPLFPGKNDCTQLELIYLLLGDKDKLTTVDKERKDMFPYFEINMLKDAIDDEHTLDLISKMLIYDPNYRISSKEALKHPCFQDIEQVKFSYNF

[7] = molecular target: Protein kinase 7 (PK7), Plasmodium falciparum 3D7 (PF3D7_0213400) (UniProt Q7YTF7); test: inhibition of Plasmodium PK7 catalytic activity – biochemical, TCAMS antimalarial set, Kinase-Glo luminescence (AID 1159587); conditions: recombinant PfPK7, Kinase-Glo ATP depletion luminescence
Chain of Protein kinase 7 (PK7), Plasmodium falciparum 3D7 (PF3D7_0213400) (Q7YTF7 1-343): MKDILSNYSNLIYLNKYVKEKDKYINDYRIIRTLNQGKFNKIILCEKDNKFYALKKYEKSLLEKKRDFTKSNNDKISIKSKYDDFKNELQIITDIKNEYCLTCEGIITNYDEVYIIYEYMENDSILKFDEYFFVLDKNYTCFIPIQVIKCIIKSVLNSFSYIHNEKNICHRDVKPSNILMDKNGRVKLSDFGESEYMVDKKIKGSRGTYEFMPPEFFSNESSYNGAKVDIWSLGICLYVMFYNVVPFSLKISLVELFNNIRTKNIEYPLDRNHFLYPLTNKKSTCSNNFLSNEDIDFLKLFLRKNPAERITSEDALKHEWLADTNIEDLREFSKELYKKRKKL

[8] = molecular target: Calcium-dependent protein kinase 4 (Plasmodium falciparum (isolate 3D7)) (UniProt Q8IBS5); test: PfCDPK4 kinase inhibitors, biochemical, TCAMS library (AID 1159588; cut-off not given, nearly all actives have IC50 up to about 0.91 µM); conditions: recombinant PfCDPK4, Kinase-Glo ATP depletion luminescence
Chain of Calcium-dependent protein kinase 4 (Plasmodium falciparum (isolate 3D7)) (Q8IBS5 whole entry, looked up): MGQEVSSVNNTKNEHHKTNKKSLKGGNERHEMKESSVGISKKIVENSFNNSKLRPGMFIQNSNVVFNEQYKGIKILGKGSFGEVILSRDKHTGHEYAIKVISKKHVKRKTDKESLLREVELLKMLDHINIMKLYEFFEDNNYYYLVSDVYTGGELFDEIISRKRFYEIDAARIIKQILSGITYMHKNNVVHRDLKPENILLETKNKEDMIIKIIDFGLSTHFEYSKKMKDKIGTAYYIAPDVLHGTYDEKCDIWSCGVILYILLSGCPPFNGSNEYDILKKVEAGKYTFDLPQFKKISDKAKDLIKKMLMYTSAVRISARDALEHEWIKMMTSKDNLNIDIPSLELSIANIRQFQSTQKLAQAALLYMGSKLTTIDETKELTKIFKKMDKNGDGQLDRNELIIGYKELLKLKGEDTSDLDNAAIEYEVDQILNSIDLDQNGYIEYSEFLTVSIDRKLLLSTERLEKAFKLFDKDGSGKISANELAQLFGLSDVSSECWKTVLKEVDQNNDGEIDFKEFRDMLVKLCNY

CCN(CC)c1ccc(-c2nc3ncc(Cl)cc3[nH]2)cc1
inactive: inhibition [2] 16% | inhibition [3] -5% | outcome [5] | outcome [6] | outcome [7] | outcome [8]
active: growth inhibition [1] 85% | growth inhibition [4] 85%

N#Cc1ccc(CN2CCC(Oc3ccc(NC(=O)c4ccsc4)cc3Cl)C2)cc1 (centres undefined)
active: growth inhibition [1] 79% | growth inhibition [4] 88%
inactive: inhibition [2] 29% | inhibition [3] -2% | outcome [5] | outcome [6] | outcome [7] | outcome [8]

Cc1ccc(NC(=O)Nc2ccc(Cn3ncc(N4CCCNCC4)c(Cl)c3=O)cc2)cc1
inactive: growth inhibition [1] 13% | inhibition [2] 35% | inhibition [3] -1% | outcome [5] | outcome [6] | outcome [7] | outcome [8]
active: growth inhibition [4] 84%
